Test results taken from the supplement of paper PMC11732987, “Enantioselective OTUD7B fragment discovery through chemoproteomics screening and high-throughput optimisation” (Communications Chemistry, 2025).

Columns and labels:
Assay in all cases: log2 ratio of Biotin-Ahx-Ub-VS probe labelling (fragment/DMSO); higher = less target engagement (more negative = stronger competition), active = hit call of the paper (q ≤ 0.05, log2 ratio ≤ -1)
Conditions in all cases: compound concentration: 200 uM; treatment time: 3 h
USP19 = biological target: T1, USP19 (UniProt O94966)
T1 sequence (whole entry): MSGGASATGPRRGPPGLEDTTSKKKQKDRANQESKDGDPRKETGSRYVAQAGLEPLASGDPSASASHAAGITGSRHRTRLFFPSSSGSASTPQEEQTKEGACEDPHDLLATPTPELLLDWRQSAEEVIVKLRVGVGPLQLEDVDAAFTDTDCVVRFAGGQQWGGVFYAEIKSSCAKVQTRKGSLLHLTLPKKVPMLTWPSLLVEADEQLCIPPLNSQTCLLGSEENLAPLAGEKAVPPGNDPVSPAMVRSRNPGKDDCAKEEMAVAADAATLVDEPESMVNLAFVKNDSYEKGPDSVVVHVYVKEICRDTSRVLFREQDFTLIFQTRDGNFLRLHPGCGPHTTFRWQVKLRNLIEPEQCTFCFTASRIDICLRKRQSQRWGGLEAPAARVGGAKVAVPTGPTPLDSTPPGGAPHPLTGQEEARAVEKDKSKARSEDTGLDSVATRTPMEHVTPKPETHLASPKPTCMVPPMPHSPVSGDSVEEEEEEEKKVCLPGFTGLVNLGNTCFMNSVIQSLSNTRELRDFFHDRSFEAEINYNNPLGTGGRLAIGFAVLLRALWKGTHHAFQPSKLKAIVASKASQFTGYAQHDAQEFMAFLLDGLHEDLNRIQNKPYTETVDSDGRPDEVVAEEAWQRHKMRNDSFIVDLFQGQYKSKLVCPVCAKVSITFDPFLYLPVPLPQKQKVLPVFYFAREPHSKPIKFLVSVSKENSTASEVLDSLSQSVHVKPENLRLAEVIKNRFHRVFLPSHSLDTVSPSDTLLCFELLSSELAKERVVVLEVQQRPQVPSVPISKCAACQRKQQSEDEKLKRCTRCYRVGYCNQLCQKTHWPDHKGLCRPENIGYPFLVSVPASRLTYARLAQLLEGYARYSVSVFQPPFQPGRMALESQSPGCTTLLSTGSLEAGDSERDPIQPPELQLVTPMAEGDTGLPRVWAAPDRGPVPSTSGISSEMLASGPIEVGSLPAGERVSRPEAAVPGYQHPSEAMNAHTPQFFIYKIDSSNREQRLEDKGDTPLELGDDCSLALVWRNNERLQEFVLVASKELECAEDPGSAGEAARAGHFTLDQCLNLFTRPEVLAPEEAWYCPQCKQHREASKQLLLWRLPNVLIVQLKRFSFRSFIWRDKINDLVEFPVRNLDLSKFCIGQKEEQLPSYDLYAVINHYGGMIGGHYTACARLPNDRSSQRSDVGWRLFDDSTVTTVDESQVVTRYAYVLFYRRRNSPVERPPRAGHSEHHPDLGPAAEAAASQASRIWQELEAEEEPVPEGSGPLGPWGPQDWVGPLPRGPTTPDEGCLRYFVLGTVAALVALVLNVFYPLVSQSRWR
Procedure, shortened: (§1)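 Labelled DUBs from HEK293T lysate were NeutrAvidin-enriched, digested with LysC and trypsin, and run by diaPASEF LC-MS/MS. Before that, each 495 µg sample in Tris/CHAPS/IGEPAL buffer with protease inhibitors was treated in triplicate with fragment at 200 µM or vehicle for 3 h, then with Biotin-Ahx-Ub-VS at 0.5 µM final for 1 h. Values are average log2 ratios of fragment over vehicle by unpaired t-test, based on global-median-normalised Spectronaut label-free quantities from proteins with ≥2 unique peptides.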

USP22 = biological target: T2, USP22 (UniProt Q9UPT9)
T2 sequence (whole entry): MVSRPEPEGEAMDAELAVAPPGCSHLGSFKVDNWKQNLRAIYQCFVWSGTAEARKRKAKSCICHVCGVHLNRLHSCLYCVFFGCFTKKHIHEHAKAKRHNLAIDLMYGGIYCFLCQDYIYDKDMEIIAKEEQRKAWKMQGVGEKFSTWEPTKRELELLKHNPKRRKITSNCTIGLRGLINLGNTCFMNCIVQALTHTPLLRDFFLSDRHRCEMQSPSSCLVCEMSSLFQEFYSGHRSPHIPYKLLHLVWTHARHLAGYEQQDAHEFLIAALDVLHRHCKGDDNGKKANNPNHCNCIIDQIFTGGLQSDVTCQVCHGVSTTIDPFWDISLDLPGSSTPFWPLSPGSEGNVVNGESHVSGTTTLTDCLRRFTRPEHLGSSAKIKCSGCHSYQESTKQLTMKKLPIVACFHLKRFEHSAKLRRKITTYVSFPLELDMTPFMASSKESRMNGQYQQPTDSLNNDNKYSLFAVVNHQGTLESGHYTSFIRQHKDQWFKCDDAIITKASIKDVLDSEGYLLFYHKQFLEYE
Procedure, shortened: as §1

USP24 = USP24 (UniProt Q9UPU5)
Procedure, shortened: as §1

USP25 = biological target: T3, USP25 (UniProt Q9UHP3)
T3 sequence (whole entry): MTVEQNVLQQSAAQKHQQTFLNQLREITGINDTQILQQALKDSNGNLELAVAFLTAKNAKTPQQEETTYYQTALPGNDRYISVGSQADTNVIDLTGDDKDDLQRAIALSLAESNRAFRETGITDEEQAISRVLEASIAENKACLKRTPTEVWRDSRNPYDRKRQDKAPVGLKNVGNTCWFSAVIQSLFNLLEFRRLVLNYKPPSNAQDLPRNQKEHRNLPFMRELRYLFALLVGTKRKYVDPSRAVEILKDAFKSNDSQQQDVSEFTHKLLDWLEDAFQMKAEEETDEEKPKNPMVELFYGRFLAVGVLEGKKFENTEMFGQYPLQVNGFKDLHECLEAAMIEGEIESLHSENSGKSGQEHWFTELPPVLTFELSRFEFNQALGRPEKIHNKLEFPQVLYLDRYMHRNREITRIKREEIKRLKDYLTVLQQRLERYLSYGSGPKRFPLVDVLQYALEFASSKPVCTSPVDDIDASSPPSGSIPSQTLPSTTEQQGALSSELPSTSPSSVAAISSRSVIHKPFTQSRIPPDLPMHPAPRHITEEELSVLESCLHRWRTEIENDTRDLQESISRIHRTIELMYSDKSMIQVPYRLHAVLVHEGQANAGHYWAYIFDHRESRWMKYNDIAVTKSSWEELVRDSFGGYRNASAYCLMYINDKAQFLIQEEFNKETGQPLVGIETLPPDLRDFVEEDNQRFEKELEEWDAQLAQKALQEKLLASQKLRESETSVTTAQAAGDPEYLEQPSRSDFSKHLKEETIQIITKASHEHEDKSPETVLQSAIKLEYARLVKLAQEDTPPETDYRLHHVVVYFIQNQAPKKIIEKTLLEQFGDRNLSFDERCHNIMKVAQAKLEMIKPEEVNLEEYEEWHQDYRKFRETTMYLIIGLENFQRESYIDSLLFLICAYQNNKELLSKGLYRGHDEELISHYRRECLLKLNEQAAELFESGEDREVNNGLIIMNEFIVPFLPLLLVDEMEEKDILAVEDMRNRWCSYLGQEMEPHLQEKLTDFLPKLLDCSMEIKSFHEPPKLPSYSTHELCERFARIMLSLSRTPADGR
Procedure, shortened: as §1

USP28 = biological target: T4, USP28 (UniProt Q96RU2)
T4 sequence (whole entry): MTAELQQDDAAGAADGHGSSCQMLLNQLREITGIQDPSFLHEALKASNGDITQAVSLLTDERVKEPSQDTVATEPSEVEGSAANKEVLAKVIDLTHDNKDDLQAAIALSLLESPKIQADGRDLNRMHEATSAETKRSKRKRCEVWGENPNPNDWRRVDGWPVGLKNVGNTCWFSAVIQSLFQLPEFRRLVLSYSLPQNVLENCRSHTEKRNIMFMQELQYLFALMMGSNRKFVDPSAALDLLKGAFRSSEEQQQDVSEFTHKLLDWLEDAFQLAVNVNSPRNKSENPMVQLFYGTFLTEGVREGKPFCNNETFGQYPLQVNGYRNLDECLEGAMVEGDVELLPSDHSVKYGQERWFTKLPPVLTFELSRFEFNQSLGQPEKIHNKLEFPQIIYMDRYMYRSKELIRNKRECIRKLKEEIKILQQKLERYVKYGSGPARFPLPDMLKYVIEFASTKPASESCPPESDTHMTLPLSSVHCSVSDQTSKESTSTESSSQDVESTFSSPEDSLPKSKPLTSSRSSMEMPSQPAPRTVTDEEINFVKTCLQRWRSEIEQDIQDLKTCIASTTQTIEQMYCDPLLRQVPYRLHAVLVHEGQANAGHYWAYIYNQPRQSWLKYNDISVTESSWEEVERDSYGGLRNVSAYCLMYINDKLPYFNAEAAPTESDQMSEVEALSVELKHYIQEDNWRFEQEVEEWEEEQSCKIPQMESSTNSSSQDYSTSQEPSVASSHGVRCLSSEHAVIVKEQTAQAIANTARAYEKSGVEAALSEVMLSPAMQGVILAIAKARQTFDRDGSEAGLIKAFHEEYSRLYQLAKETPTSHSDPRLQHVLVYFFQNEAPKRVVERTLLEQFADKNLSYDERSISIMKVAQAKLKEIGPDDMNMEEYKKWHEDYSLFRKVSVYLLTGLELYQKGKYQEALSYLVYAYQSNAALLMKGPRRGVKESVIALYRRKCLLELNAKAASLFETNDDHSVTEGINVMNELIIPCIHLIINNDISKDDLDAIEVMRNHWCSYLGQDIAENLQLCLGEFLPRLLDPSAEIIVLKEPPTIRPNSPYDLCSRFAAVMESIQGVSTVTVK
Procedure, shortened: as §1

Measured: log2 ratio of Biotin-Ahx-Ub-VS probe labelling

USP24, sequence (Q9UPU5 whole entry): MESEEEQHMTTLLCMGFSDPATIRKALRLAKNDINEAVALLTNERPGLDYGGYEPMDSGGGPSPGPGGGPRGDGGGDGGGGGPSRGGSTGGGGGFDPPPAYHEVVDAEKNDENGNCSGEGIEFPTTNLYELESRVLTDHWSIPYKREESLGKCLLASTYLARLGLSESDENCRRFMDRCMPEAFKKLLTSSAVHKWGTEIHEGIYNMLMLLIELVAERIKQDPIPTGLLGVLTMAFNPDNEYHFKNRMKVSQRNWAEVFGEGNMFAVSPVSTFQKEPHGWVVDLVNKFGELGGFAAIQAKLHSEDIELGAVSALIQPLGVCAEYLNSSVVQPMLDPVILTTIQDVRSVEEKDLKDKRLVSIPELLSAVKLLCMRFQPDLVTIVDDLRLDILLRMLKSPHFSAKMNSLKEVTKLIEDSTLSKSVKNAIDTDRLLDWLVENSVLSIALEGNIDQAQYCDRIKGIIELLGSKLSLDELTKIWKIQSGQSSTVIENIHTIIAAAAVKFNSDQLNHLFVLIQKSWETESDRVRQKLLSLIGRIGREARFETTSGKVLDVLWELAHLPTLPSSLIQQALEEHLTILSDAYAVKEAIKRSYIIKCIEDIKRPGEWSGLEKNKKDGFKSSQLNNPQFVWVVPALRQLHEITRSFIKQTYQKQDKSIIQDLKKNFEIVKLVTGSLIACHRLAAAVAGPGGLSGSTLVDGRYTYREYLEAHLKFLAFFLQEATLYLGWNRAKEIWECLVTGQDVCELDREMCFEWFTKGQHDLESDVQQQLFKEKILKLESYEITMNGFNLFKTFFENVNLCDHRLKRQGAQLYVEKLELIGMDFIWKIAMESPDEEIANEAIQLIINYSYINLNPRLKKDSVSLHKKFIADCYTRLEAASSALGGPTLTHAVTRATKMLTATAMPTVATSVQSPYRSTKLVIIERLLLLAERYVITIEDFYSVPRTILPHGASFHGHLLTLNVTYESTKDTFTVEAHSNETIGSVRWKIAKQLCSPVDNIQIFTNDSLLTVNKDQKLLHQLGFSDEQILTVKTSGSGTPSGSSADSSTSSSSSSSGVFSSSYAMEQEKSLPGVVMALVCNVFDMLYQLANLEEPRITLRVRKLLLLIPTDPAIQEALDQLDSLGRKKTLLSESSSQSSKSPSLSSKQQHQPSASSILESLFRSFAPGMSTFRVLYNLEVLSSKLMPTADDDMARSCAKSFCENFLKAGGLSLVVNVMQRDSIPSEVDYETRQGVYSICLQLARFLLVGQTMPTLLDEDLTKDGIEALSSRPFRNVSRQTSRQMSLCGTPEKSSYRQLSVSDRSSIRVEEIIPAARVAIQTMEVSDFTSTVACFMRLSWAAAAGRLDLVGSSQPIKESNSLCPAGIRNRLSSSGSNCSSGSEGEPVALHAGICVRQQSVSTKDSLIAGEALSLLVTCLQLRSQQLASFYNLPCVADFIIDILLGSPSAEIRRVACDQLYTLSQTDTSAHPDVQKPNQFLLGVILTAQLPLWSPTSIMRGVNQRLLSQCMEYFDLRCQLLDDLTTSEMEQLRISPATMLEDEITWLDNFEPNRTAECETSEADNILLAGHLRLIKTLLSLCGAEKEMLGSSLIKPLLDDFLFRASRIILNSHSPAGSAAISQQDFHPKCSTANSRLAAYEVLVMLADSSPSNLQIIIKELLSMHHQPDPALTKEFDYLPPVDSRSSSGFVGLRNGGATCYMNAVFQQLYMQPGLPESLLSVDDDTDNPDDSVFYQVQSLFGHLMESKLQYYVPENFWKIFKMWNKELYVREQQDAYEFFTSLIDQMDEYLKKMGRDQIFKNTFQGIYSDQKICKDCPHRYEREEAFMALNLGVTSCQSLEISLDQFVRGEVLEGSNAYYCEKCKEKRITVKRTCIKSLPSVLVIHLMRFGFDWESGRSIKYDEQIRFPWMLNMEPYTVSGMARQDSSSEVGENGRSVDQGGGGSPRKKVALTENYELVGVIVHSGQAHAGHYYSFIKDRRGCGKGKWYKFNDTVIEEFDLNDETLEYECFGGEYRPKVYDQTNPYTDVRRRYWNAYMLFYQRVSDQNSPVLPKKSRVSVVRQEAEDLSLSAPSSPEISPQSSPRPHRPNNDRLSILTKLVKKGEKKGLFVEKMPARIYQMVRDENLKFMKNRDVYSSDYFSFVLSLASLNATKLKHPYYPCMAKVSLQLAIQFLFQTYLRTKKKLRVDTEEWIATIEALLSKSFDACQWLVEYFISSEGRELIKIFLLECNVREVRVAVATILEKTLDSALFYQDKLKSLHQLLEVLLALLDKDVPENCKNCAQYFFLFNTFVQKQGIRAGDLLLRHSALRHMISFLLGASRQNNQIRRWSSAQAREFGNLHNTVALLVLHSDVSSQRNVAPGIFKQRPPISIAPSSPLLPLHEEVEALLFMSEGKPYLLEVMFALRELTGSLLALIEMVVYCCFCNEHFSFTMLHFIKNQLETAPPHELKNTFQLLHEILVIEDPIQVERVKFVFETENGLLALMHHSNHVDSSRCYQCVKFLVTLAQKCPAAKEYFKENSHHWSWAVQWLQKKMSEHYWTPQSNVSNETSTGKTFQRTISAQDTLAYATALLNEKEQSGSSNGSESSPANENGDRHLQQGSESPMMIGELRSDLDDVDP

O=C(CCl)NC1CCN(C(=O)C2CCCCC2)CC1
inactive: USP19 0.0532 | USP22 0.324 | USP24 -0.169 | USP25 -0.158 | USP28 -0.257
